HCMV antiviral = inhibitors of human cytomegalovirus. HFF cells, HCMV-luciferase reporter, 72 h; stronger effect = lower value. activity change, negative = inhibition, % at 57.5 µM. actives 4.5% (n = 410,000). AID 1259415; in the data active = activity change below about -60%; inconclusive = no clear call, values can overlap the other calls; inactive = above about -39%; also: % is scaled to controls: 0 for no effect and ±100 for the full control effect
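HFF cells seeded 16 h at 37C, treated with compounds, infected with luciferase-reporter HCMV at MOI 1 PFU/cell; luciferase read at 72 h post infection, normalized to buffer-only and Salinomycin controls.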
Sm TGR inh = inhibitors of Schistosoma mansoni thioredoxin glutathione reductase | Q962Y6 | purified TGR, DTNB reduction, TNB absorbance 405 nm | Potency, µM (titrated, usually from 114 µM), without a hit: top-dose activity change, negative = inhibition, usual class: inhibitors | actives 3% (n = 360,000); also: potency is read from the fitted curve at half-maximal effect; % is scaled to controls: 0 for no effect and ±100 for the full control effect; nearly all actives have a fitted effect of over 60% in size
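TGR 20 nM + NADPH 100 uM (dispensed conc.), cpd preinc 15 min RT; start with NADPH (500 uM addition) then DTNB (15 mM addition). Kinetic TNB absorbance, 405 nm filter. Four-parameter Hill fit across titration.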
Pf growth 96h = P. falciparum growth inhibition at 96 hour, primary screen for plastid delayed-death inhibitors. Potency, µM (titrated, usually from 28.7 µM), for the others: top-dose activity change, negative = inhibition, actives largely listed as inhibitors. P. falciparum luciferase reporter growth, 96 h. actives 6.9% (n = 320,000); also: potency is read from the fitted curve at half-maximal effect; % is scaled to controls: 0 for no effect and ±100 for the full control effect
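Delayed-death screen, second-generation endpoint: infected erythrocytes, 2% hematocrit, 0.05% parasitemia final; 96 hours at 37 C, 5% CO2; luciferase detection reagent; luminescence decrease equals reduced growth.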
Pf growth 48h = P. falciparum growth inhibition at 48 hours (one generation) | P. falciparum luciferase growth in erythrocytes, 48 h | Potency, µM (highest dose often 28.7 µM), inactives show at the top dose activity change, negative = inhibition, usual class: inhibitors | actives 5.9% (n = 310,000) | AID 504832; also: potency is read from the fitted curve at half-maximal effect; % is scaled to controls: 0 for no effect and ±100 for the full control effect
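Read-out is firefly luciferase luminescence from an integrated reporter in P. falciparum, so falling signal marks reduced parasite growth. Infected erythrocytes were at 2% hematocrit and 0.1% parasitemia (final) in Albumax-supplemented RPMI 1640.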
SARS PLP yeast = inhibitors of SARS-CoV papain-like protease in yeast; S. cerevisiae expressing SARS-CoV PLpro, growth rescue; actives 0.19% (n = 330,000); Potency, µM (top dose mostly 32.9 µM), for inactives: at the highest dose activity, positive = growth rescue, hits mostly activators; AID 485353; calls by dose curve; also: potency is read from the fitted curve at half-maximal effect; 0% is about no effect; nearly all actives have a fitted effect of over 55% in size
HCV inh = HCV inhibition; actives 3.4% (n = 340,000); Huh7.5.1 HCVcc-Cre infection, luciferase reporter, 44 h; AID 651820; Potency, µM (titrated, usually from 41.8 µM), for the others: at the top dose activity change, negative = inhibition, actives largely listed as inhibitors; also: potency is read from the fitted curve at half-maximal effect; % is scaled to controls: 0 for no effect and ±100 for the full control effect
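Antiviral activity was scored by luciferase reporter output from cells infected with HCVcc-Cre (~0.5 moi) in presence of compound, 44 h infection period, cells seeded 1,000/well 4 h prior.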
Starred values were filed as active, the others as inactive; u = inconclusive; x = no result given; [ ] = remark or other dose. Hits are enriched below; roughly 15% of the tested compounds scored in any of these assays. Unless noted, calls follow the shape of the dose curve; as a rule, active = well fitted curve in the direction sought with a large enough effect; inconclusive = small, poorly fitted or top-dose-only effect, or another doubt; inactive = no such curve, though single readings can be large; an effect the other way counts as inactive or inconclusive.

SMILES | HCMV antiviral | Sm TGR inh | Pf growth 96h | Pf growth 48h | SARS PLP yeast | HCV inh
O=C(NCC1CCCO1)c1cc2ccccc2cc1O (configuration not stated) | 36.0 | -18.4% | u | u | -5.3% | -7.8%
O=C(NCc1cccs1)c1nn(-c2ccccc2F)nc1CO | -66.5* | -2.1% | x | x | x | x
N/C(Cc1ccc(Cl)cc1)=N\OC(=O)c1cccc2ccccc12 | -18.8 | 14.7% | u | u | -57.6% | 7.08µM*
CCN(CCn1cccn1)C(=O)C1CCC(=O)N(CCN2CCOCC2)C1 (configuration not stated) | 17.1 | 0.6% | 0.4% | 7.2% | -3.9% | 6.2%
Cc1cc(C)c2c(N)c(C(=O)Nc3c(C)n(C)n(-c4ccccc4)c3=O)sc2n1 | -2.1 | 0.0% | u | 25.7% | 1.8% | 5.8%
Cc1ccc(C)c(C(=O)OCC(=O)Nc2cccc(S(=O)(=O)N3CCCCC3)c2)c1 | u | -0.7% | 10.4µM* | 10.4µM* | 3.0% | 10µM*
C1CCC(C23CC4CC(CC(C4)C2)C3)NC1 (configuration not stated) | -10.8 | -0.6% | u | -16.1% | 19.1% | 14.9%
COc1ccc(Cl)cc1NC(=O)CSc1nccn1-c1ccc(Cl)cc1 | -81.5* | -1.8% | x | x | x | x
COc1cccc(C(=O)Nc2ccc(C)cc2)c1 | 129.9 | -12.5% | u | 132.6% | -3.8% | u
O=C(NC1CC1)c1cccc2c1C(=O)c1ccc(N3CCC(Cc4ccccc4)CC3)cc1S2(=O)=O | -31.6 | x | x | x | 7.6% | 10µM*
CC1CC(=O)Nc2ccccc2N1C(=O)Cn1cnc2ccccc2c1=O (configuration not stated) | 28.9 | 1.4% | -0.4% | 2.7% | -0.8%[6.58 µM] | 15.7%
Cc1cc(Nc2ccc(Cl)cc2C)nc(-n2nc(C)cc2C)n1 | u | -1.2% | x | x | x | x
COc1ccc(C=O)c(OC)c1 | -23.7 | -1.5% | 33.5% | -6.2% | -7.0% | -9.1%
COc1ccc(N2CC(NC(=O)/C=C\c3ccccc3)CC2=O)cc1 (configuration not stated) | 8.8 | -2.5% | x | x | x | x
CCn1cc(CN2CCC(n3nccc3NC(=O)CCc3ccccc3)CC2)cn1 | -33.2 | -7.5% | 33.2% | -14.7% | 2.7% | 1.0%
O=S(=O)(NCC(c1ccco1)S(=O)(=O)c1cccs1)c1ccc(Cl)cc1 (configuration not stated) | u | 0.1µM* | x | x | x | x
COc1ccc(C(=O)CCNc2ccc3c(c2)OCCO3)cc1 | 46.8 | 14.1µM* | -3.7% | 4.6% | 1.8% | -18.5%
O=S(=O)(c1ccc(Br)c2nsnc12)N1CCOCC1 | -31.7 | 2.6% | 9.28µM* | -17.4% | -0.3% | -26.1%
CCCC(=O)N=c1sc2c(OC)ccc(OC)c2n1C | u | 25.5% | 43.6% | 41.6% | 0.1% | -8.5%
O=S(=O)(c1ccc(Cl)cc1)N1CCN(C(=S)NCC2CCCO2)CC1 (configuration not stated) | -5.3 | -14.0% | -10.2% | 0.928µM* | -0.9% | x
CCOC(=O)c1ccc2c(c1)nc(COc1ccc(OC)cc1)n2CC | -19.9 | -21.2% | 9.28µM* | x | 0.0% | u
Cc1ccc(C(=O)N2N=C(c3ccccc3O)CC2c2ccccc2)cc1 (configuration not stated) | 11.8 | 9.3% | u | 10.4µM* | 1.3% | 5.2%
CN(Cc1ccccc1)S(=O)(=O)c1ccc(Cl)c(C(=O)N2CCOCC2)c1 | -7.4 | x | x | x | x | x
CCCCCCCC(=O)OCC(O)CO (configuration not stated) | 0.7 | 9.1% | -11.0% | 8.0% | -1.2% | 2.9%[8.37 µM]
O=C1Nc2cc(C(=O)NCCN3CCCCCC3)ccc2S/C1=C/c1ccccc1F | -23.8 | x | x | x | x | x
SMILES | HCMV antiviral | Sm TGR inh | Pf growth 96h | Pf growth 48h | SARS PLP yeast | HCV inh
COc1ccc(-c2[nH]ncc2CN2CCN(c3ccc(F)cc3)CC2)cc1 | -26.3 | 13.9% | u | 12.8% | -0.2% | u
O=S(=O)(NCCSc1ccccc1)c1cccs1 | 5.5 | -8.9% | u | 21.7% | -0.7% | u
O=[N+]([O-])/C(=C\Nc1ccccc1)S(=O)(=O)c1ccccc1 | 46.3 | 39.8µM* | 47.2% | 30.9% | 6.1% | 7.0%
O=C(CSc1nnc(NC(=O)C2CC(=O)N(c3ccccc3)C2)s1)NCC1CCCO1 (configuration not stated) | 2.1 | -20.4% | 3.2% | 0.1% | 15.2% | 9.0%
CCn1c(SCC(=O)Nc2ccc(C)cc2)nc2sc3c(c2c1=O)CCN(C)C3 | u | -19.7% | 0.37µM* | 3.7µM* | 0.6% | u
Cc1cccc(C)c1OCCCN1CCCC1 | 17.0 | -0.9% | 177.4% | x | -8.9% | 4.4%
CC1CCN(C(=O)C2CCN(S(=O)(=O)c3cc(Cl)ccc3Cl)CC2)CC1 | -87.2* | 0.4% | u | 2.0% | -5.5% | 0.2%
Cc1sc2ncnc(Nc3ccccc3)c2c1C | 91.5 | 7.2% | x | 19.2% | -1.3% | u
CCCCCOc1ccc(NC2=CC(=O)CCC2)cc1 | u | -2.8% | u | 13.1µM* | -4.3% | 12.0%
O=C1NC[C@H](Cc2ccccc2)N(C[C@@H]2CCCN2C[C@H](Cc2ccccc2)N2C[C@H](Cc3ccccc3)N(CC3CCCCC3)C(=O)C2=O)C1=O | -9.8 | x | x | x | x | x
CCOC(=O)C(CC)Sc1nc2c(c(=O)[nH]c(=O)n2C)n1CCc1ccccc1 (configuration not stated) | 1.7 | -23.6% | 11.7µM* | 10.4µM* | 5.5% | -4.7%
COc1ccc(-c2[nH]ncc2CN2CCC(O)(c3ccc(Cl)cc3)CC2)cc1 | -7.2 | 2.5% | 11.7µM* | u | 0.4% | u
CCCCCCCCCCOCC(O)CN (configuration not stated) | x | x | 12µM* | u | x | x
COC(=O)c1ccc(C2c3c(n[nH]c3C)C(=O)N2c2ccc(C)cc2)cc1 (configuration not stated) | 11.3 | 13.3% | 5.1% | x | 6.0% | 8.5%
CCOC(=O)c1c(/N=C/N(C)C)sc(/C=N/Nc2ccccc2)c1-c1ccccc1Cl | -16.7 | -10.4% | u | 6.57µM* | -16.0% | 6.31µM*
Fc1ccc(N2CCN(Cc3cn[nH]c3-c3ccccc3)CC2)cc1 | 11.6 | 1.7% | 1.2% | u | 0.0% | -5.3%
O=C(C(=NNc1ccccc1)c1ccccc1)c1ccccc1 | -4.0 | x | x | x | x | u

Bioassay records as filed in PubChem BioAssay.
